Screening data from PubChem.
Compounds with a hit are over-represented: about 9.4% of the library has one in this group of screens.
ELG1 repair inh: blocks ELG1-dependent DNA repair in HEK293T cells; HEK293T ELG1-luciferase reporter, luminescence, 16 h; DNA damage induced by 5-fluorouridine; Potency, µM (highest dose often 46.1 µM), most hits filed as inhibitors; 330,000 tested, 2.3% active; note: nearly all actives have a fitted effect of over 55% in size
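Quantitative HTS, concentration-response format. 2,000 cells/well co-treated with 5-fluorouridine and compound, 16 hr in 5% CO2 at 37 °C; ONE-Glo luminescence read after 30 min.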
Rab9 prom act: activators of Rab9 promoter. Huh7 Rab9 promoter-luciferase reporter, luminescence, 24 h. Potency, µM (titrated, usually from 9.22 µM), usual class: activators. 320,000 tested, 2.8% active; note: nearly all actives have a fitted effect of over 60% in size
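Using Huh7 cells stably transfected with Rab9 promoter–luciferase, compounds were incubated 24 h at 37 °C, 5% CO2; luciferase luminescence was read 10 min after reagent addition.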
ELG1 genotoxic: inducers of genotoxicity in HEK293T ELG1-luciferase cells. HEK293T ELG1-luciferase reporter, luminescence, 16 h. Potency, µM (series often up to 46 µM), actives largely listed as activators. 330,000 tested, 1.3% active. AID 504466; note: nearly all actives have a fitted effect of over 60% in size
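HEK293T cells expressing luciferase-tagged ELG1 were exposed to compound or DMSO vehicle for 16 hr at 37 °C and 5% CO2. Luciferase activity was then measured with ONE-Glo after 30 min at room temperature.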
SMN2 splice up: SMN2 splice variant enhancement; HEK293 SMN2-luciferase splicing reporter, luminescence, 30-36 h; Potency, µM (series often up to 46.1 µM), hits mostly activators; 210,000 tested, 2.8% active; note: nearly all actives have a fitted effect of over 55% in size
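qHTS luciferase splicing reporter: luminescence rises when SMN2 exon 7 is included in transfected HEK293 cells. Compound exposure lasted 30-36 h at 37C, with 4.5 mM final sodium butyrate as control, followed by a ONE-Glo read.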
FLuc counter: firefly luciferase modulation, counter-screen for miR-21 project. 360,000 tested, 6.9% active. purified FLuc, Km substrates, luminescence inhibition. P08659. Potency, µM (highest dose often 57.5 µM), most hits filed as inhibitors; note: nearly all actives have a fitted effect of over 55% in size
Target sequence (P08659 whole entry, looked up): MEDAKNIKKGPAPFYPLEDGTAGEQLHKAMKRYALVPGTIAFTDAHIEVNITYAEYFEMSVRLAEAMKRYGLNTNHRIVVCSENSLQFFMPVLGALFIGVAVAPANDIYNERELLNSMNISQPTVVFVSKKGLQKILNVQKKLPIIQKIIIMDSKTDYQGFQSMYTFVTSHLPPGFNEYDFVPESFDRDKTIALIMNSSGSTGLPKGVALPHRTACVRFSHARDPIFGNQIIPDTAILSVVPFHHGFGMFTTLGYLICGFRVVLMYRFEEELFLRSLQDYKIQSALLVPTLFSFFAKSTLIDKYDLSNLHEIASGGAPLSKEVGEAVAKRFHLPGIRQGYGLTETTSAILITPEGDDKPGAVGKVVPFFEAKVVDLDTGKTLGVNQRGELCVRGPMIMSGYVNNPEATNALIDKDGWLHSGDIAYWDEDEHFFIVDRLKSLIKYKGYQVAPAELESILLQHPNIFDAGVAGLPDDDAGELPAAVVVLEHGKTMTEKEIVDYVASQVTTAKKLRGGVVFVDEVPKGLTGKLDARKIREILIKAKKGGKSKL
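Biochemical qHTS of compounds, final roughly 60 µM downward over six points, against 10 nM purified firefly luciferase using Km concentrations of substrates (10 uM D-luciferin, 10 uM ATP) in Tris acetate pH 7.5 buffer; luminescence output.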
NPC1 prom act: activators of NPC1 promoter. Huh7 NPC1 promoter luciferase reporter, 24 h. Potency, µM (top dose mostly 9.22 µM), hits mostly activators. 320,000 tested, 2.4% active. AID 485313; note: nearly all actives have a fitted effect of over 60% in size
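Cells: Huh7 expressing luciferase under the NPC1 promoter, 1500/well. Seeded 2 h, compound added, incubated 24 h at 37 °C. Luciferase reagent, 10 min ambient, then luminescence.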
Numbers stand for hits; . = inactive; ? = inconclusive; / = no result shown; [ ] = remark or other dose. Calls come from the whole dose curve; as a rule, active = well fitted curve in the direction sought with a large enough effect; inconclusive = small, poorly fitted or top-dose-only effect, or another doubt; inactive = no such curve, though single readings can be large; an effect the other way counts as inactive or inconclusive.

SMILES	ELG1 repair inh	Rab9 prom act	ELG1 genotoxic	SMN2 splice up	FLuc counter	NPC1 prom act
COc1ccccc1Nc1nnc(SCC(=O)c2cc(C)n(CC3CCCO3)c2C)s1 (centres undefined)	?	.	.	.	?	.
Cn1c(-c2ccccc2)cnc1SCC(=O)N1CCCCC1	?	0.316µM	?	1.41µM	1.2µM	0.398µM
Cc1ccc(-c2cnc(SCC(=O)N3CCCc4ccccc43)n2C)cc1	.	.	.	.	19µM	.
CC(C)CCn1c(Oc2ccc(Cl)cc2)nc2c1c(=O)n(C)c(=O)n2C	21µM	.	.	.	.	.
COc1ccc(Cc2nc3ccc(C(=O)N4C[C@@H](C)O[C@@H](C)C4)cc3o2)cc1OC	?	.	?	/	15µM	.
COc1cc(-c2cc(C(=O)Nc3ccc(S(N)(=O)=O)cc3)c3ccccc3n2)cc(OC)c1OC	?	.	.	/	.	.
CCC(/C=C1\Sc2ccc(OC)cc2N1CCO)=C\c1sc2ccc(OC)cc2[n+]1CCO	?	.	.	.	15µM	.
O=[N+]([O-])c1ccccc1OCCCn1cnc2ccccc21	?	2µM	?	11µM	5.4µM	2.8µM
COc1ccc(OCc2ccc(-c3nc(C#N)c(N4CCC(C)CC4)o3)o2)cc1	/	/	/	/	.	/
Cc1cccc(C)c1NC(=O)CSc1cc(C(=O)c2nccn2C)c2ccccc2n1	14.6µM	.	.	.	.	.
Cc1cccc(C(=O)NC(C(=O)Nc2nc(-c3ccccn3)cs2)C(C)C)c1 (centres undefined)	2.9µM	.	.	.	.	.
COc1ccc(CN2CCN(C(=O)c3cccc4ccccc34)CC2)cc1Br	?	.	.	/	.	.
COc1ccccc1CCNC(=O)c1cc(COc2cccc(C(F)(F)F)c2)on1	.	.	.	/	.	.
Cc1ccc2c(COC(=O)c3ccccc3OC(F)F)cc(=O)oc2c1	?	.	?	/	4.78µM	.
CNC(=O)/C(C#N)=C/c1ccc(-c2ccc(OC)cc2[N+](=O)[O-])o1	?	?	.	16µM	?	.
CC1=C(C(=O)OC2CCCC2)C(c2cccc(Cl)c2Cl)CC(=O)N1 (centres undefined)	/	/	/	.	.	/
Cc1csc2ncc(C(=O)NCc3ccco3)c(=O)n12	.	.	.	.	.	.
CCOc1ccccc1NC(=O)c1ccc(F)c(S(=O)(=O)N2CCC3(CC2)OCCO3)c1	21µM	.	.	.	.	.
CC1(c2ccc(NC(=O)c3ccccc3F)cc2)CC1(Cl)Cl (centres undefined)	?	2.5µM	?	/	8.5µM	3.5µM
CCCOc1ccc(NC(=O)c2cc3cc(C)ccc3[nH]2)cc1	.	?	.	/	.	1.78µM
COc1ccc(OC)c(NC(=O)CN(C)S(=O)(=O)c2ccc(C(=O)N3CCOCC3)s2)c1	/	/	/	/	.	/
CC(Sc1nnc(NC2CC2)s1)C(=O)Nc1ccc(S(N)(=O)=O)cc1 (centres undefined)	.	/	.	/	/	/
COc1ccc(N2CCN(C(CNC(=O)C(=O)NCc3ccc(F)cc3)c3cccnc3)CC2)cc1 (centres undefined)	/	/	/	/	.	/
CCc1ccc(NC(=O)CSc2nnc(-c3nonc3NC(C)=O)n2-c2ccccc2)cc1	/	/	/	/	.	/
O=C(NNC(=S)Nc1ccc(Br)cc1)c1cccnc1	.	.	.	/	?	.
SMILES	ELG1 repair inh	Rab9 prom act	ELG1 genotoxic	SMN2 splice up	FLuc counter	NPC1 prom act
CCCc1nc2ccc(NC(=O)c3cccs3)cc2c(=O)n1Cc1ccc(Cl)cc1	16µM	.	.	?	.	.
CCOc1ccccc1CNC(=O)C1CCN(C(=O)N2CC(CC)Oc3ccc(C)cc32)CC1 (centres undefined)	/	/	/	/	.	/
COc1cccc(/C=N/NC(=O)C(=O)N/N=C/c2cccc(OC)c2O)c1O	?	.	.	.	.	.
COc1ccc(-c2coc3cc(O)cc(O)c3c2=O)cc1OC	?	.	?	/	?	.
COc1ccc2cc3c(N)c(C(=O)N4CCCC4)sc3nc2c1	?	1.41µM	?	11.2µM	2.69µM	1.78µM
CCN=C1NN=C(c2cc(C)n(Cc3ccco3)c2C)CS1	?	.	?	.	0.21µM	.
Cn1c(CCNC(=O)c2ccco2)nc2cc(NC(=O)c3ccccc3)ccc21	?	?	.	/	16.9µM	?
N#Cc1ccc(CN2C(=O)c3ccccc3Sc3ccc(C(=O)OCc4ccco4)cc32)cc1	/	/	/	/	.	/
COc1ccc(-c2csc(NC(=O)Cc3cc(OC)c(OC)c(OC)c3)n2)cc1OC	?	.	.	/	.	.
Cc1csc(NC(=O)c2cc(-c3ccco3)nc3ccccc23)n1	20.6µM	.	.	.	?	.
CC(=O)n1c(Cl)c(NC(=O)CCl)c2ccccc21	26µM	.	.	.	.	.
COc1ccccc1CNC(=O)CCC1N=C2c3ccccc3N=C(SCC(N)=O)N2C1=O (centres undefined)	/	/	/	/	.	/
O=C(c1cc(COc2ccc(F)cc2F)on1)N1CCN(C(=O)c2ccco2)CC1	.	.	.	/	.	.
Cn1c(NCc2ccco2)nc2c1c(=O)n(Cc1ccc(Br)cc1)c(=O)n2C	18µM	.	.	.	.	.
O=C(CSc1nc2ccccc2s1)CSc1nc2ccccc2s1	.	.	.	.	.	.
Cc1ccc(S(=O)(=O)c2c(O)cc(C)c(NS(=O)(=O)c3ccc(Cl)cc3)c2C)cc1	/	/	/	.	?	/
O=C(O)CCc1ccc(-c2ccc(Cl)cc2)o1	?	.	?	.	15.1µM	.
CCc1ccc(C(=O)NCc2cccs2)s1	?	?	?	?	.[2.3 µM]	.
CC1=[N+](CC(=O)c2ccccc2)CCn2cccc21	?	3.5µM	?	/	.	?
CN1CCN(c2ccc(NC(=O)c3cc4ccccc4o3)cc2)CC1	?	3.5µM	10µM	/	6µM	1.6µM
Cc1nc(NC(=O)c2ccc(F)cc2)sc1C(=O)Nc1ccc2c(c1)CCC2	.	.	.	?	13µM	.
Cc1nc(NC(=O)c2ccccc2)sc1-c1csc(Nc2ccc(C(=O)O)cc2)n1	?	?	.	/	0.477µM	.
O=C(CCN1C(=O)c2ccccc2C1=O)Nc1nc2ccccc2s1	.	.	.	.	19µM	.
O=c1cc(-c2ccc([N+](=O)[O-])cc2)nc2cc(-c3ccc(Cl)cc3)[nH]n12	.	.	.	.	?	.
Cc1ccc(N2C(=O)CSC23C(=O)Nc2ccccc23)cc1F (centres undefined)	/	/	/	/	.	/
CCC(C)C(NC(=O)c1ccccc1NC(=O)c1ccc(C)cc1)C(=O)O (centres undefined)	?	.	.	/	?	.
COc1ccccc1CNC(=O)c1ccc(N2CCCC2)c(NC(=O)NCc2ccc(F)cc2)c1	/	/	/	/	.	/
O=C(Oc1ccc(Cl)cc1)N1CCCCC1	?	.	16µM	.	24µM	.
COC(=O)c1sccc1NC(=O)/C=C\c1ccc(Cl)cc1Cl	?	4µM	.	.	?	?
